# Values joined by “and” are separate entries in the source; they are usually repeats but may differ in a detail not shown here. Equal values may be shown once. Inconclusive results are not listed. Where a call stands in place of a potency, no number is given. Some compounds were tested as several samples or in several runs, with calls that do not always agree. Active and inactive are the calls of the source. Calls follow the shape of the dose curve; as a rule, active = well fitted curve in the direction sought with a large enough effect in the repeat runs; inconclusive = weak or mixed curves; inactive = no such curve, though single readings can be large; an effect the other way counts as inactive or inconclusive.
# Assays:
# [1] = Caspase-3/7 induction in CHO-K1 cells by small molecules, qHTS cell viability counter screen (AID 1346979); also: nearly all actives have a fitted effect of over 35% in size; also: potency is read from the fitted curve at half-maximal effect
# Outline: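 In the same wells as the caspase read, viability of compound-treated wild-type CHO-K1 cells was assessed using CellTiter-Fluor, added after 16hr at 37C and measured by fluorescence following 1hr further incubation.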
# [2] = Caspase-3/7 induction in CHO-K1 cells by small molecules, qHTS assay (AID 1346980); also: nearly all actives have a fitted effect of over 15% in size; also: potency is read from the fitted curve at half-maximal effect
# Outline: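 Wild-type cells were seeded at 1,500 per well and settled 5 hr at 37 C, 5% CO2, then exposed to DMSO-dissolved compounds for 17 hr. Caspase-Glo 3/7 reagent was added, and luminescence was read after 30min at room temperature.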
# [3] = Caspase-3/7 induction in HepG2 cells by small molecules, qHTS cell viability counter screen (AID 1346981); also: nearly all actives have a fitted effect of over 30% in size; also: potency is read from the fitted curve at half-maximal effect
# Outline: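 HepG2, WT, 2,000 cells/well; 5 hr pre-incubation 37 C/5% CO2; compound pin-transferred from DMSO; 16 hr exposure; CellTiter-Fluor, 1 hr; fluorescence read.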
# [4] = molecular target: Nuclear receptor subfamily 1 group I member 2 (Homo sapiens) (UniProt O75469); assay: Human pregnane X receptor (PXR) small molecule agonists, qHTS assay (AID 1346982); also: nearly all actives have a fitted effect of over 35% in size; also: potency is read from the fitted curve at half-maximal effect
# Chain of Nuclear receptor subfamily 1 group I member 2 (Homo sapiens) (O75469 whole entry, looked up): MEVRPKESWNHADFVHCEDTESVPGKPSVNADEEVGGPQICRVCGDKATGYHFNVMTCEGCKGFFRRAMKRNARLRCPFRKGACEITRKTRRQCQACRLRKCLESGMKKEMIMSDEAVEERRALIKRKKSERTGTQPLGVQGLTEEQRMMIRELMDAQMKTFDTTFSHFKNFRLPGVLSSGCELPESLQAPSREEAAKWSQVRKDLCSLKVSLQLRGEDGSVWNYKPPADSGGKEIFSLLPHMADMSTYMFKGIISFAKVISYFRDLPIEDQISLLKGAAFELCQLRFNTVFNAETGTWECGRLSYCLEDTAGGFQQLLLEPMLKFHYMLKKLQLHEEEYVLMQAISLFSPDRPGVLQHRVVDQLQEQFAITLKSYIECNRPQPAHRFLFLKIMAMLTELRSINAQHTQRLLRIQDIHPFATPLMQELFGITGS
# Outline: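 Luciferase signal from ONE-Glo (30 min, room temperature) measured activation of hPXR-driven CYP3A4 reporter expression in PXR-Luc HepG2 cells treated with compounds for 24 hr at 37 C.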
# [5] = molecular target: Cytochrome P450 2D6 (Homo sapiens) (UniProt P10635); assay: Cytochrome P450 Family 2 Subfamily D Member 6 (CYP2D6) small molecule antagonists: luciferase reporter qHTS assay (AID 1671196); also: nearly all actives have a fitted effect of over 50% in size; also: potency is read from the fitted curve at half-maximal effect
# Chain of Cytochrome P450 2D6 (Homo sapiens) (P10635 whole entry, looked up): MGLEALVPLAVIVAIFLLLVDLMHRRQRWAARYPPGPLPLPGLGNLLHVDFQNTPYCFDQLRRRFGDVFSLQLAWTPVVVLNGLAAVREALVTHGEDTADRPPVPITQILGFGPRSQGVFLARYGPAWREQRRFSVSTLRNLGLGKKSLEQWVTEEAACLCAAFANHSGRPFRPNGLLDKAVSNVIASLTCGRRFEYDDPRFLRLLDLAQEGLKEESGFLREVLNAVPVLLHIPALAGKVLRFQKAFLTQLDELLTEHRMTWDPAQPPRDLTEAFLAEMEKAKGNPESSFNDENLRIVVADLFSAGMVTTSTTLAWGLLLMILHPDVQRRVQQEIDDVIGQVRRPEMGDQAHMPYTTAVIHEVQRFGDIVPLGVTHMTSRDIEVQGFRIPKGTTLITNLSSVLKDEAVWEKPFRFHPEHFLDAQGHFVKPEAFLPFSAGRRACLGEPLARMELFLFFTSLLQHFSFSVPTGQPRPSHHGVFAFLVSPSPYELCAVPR
# Outline: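 Read-out is luminescence from luciferin formed by CYP2D6 turnover of a proluciferin substrate, recorded as relative luminescence units. Reactions ran 1 h at room temperature after NADPH regeneration solution was added.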
# [6] = molecular target: Cytochrome P450 2C19 (Homo sapiens) (UniProt P33261); assay: Cytochrome P450 Family 2 Subfamily C Member 19 (CYP2C19) small molecule antagonists: luciferase reporter qHTS assay (AID 1671197); also: nearly all actives have a fitted effect of over 65% in size; also: potency is read from the fitted curve at half-maximal effect
# Chain of Cytochrome P450 2C19 (Homo sapiens) (P33261 whole entry, looked up): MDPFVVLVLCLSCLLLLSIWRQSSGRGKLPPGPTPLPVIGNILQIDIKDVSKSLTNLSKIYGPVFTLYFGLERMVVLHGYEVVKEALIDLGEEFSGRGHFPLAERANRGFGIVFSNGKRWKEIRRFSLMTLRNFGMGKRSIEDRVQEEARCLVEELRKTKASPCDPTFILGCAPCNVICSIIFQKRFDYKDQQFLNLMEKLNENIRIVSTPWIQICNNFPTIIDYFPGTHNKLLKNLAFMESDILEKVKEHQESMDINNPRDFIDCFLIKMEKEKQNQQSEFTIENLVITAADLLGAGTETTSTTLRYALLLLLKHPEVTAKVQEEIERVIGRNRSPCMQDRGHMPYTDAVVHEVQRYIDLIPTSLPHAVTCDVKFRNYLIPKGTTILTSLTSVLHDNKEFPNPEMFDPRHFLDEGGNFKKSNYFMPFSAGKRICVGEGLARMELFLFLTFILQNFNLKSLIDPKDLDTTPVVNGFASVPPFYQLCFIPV
# Outline: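 Enzyme-substrate mix with proluciferin substrate (P450-Glo CYP2C19 system) preincubated with compounds 10 min at room temperature; NADPH regeneration solution added, 37C for 1 h; detection reagent stops reaction, luminescence read after 20 min. Ketoconazole positive control.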
# [7] = molecular target: Cytochrome P450 2C9 (Homo sapiens) (UniProt P11712); assay: Cytochrome P450 Family 2 Subfamily C Member 9 (CYP2C9) small molecule antagonists: luciferase reporter qHTS assay (AID 1671198); also: nearly all actives have a fitted effect of over 50% in size; also: potency is read from the fitted curve at half-maximal effect
# Chain of Cytochrome P450 2C9 (Homo sapiens) (P11712 whole entry, looked up): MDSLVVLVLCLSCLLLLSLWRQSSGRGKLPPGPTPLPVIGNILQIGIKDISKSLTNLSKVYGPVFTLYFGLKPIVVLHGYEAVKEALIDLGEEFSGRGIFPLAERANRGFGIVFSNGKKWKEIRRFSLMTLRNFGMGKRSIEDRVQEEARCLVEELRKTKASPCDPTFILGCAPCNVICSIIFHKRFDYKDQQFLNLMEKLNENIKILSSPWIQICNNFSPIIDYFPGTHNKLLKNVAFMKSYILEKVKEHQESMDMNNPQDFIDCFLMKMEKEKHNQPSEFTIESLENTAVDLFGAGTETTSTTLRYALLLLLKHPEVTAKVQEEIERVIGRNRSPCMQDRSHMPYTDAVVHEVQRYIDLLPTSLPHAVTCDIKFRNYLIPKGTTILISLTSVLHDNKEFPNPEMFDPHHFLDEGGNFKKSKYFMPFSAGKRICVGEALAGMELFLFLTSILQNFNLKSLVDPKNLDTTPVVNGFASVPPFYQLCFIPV
# Outline: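 CYP2C9 activity was measured with a P450-Glo proluciferin substrate. Enzyme–substrate mix was held with compound for 10 min at room temperature, then NADPH regeneration solution was added for 1 h at 37C. Luciferin product was read as luminescence.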
# [8] = molecular target: Nuclear receptor subfamily 1 group I member 2 (Homo sapiens) (UniProt O75469); assay: Human pregnane X receptor (PXR) activation by small molecules, qHTS assay (AID 1346985); also: nearly all actives have a fitted effect of over 40% in size; also: potency is read from the fitted curve at half-maximal effect
# Outline: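 DPX-2 cells (HepG2 co-transfected with a PXR response element and a CYP3A4-promoter luciferase construct) were seeded at 2,000 per well, rested 5 hr at 37C, then exposed to DMSO-dissolved compounds for 24 hr. Activation was read as luciferase luminescence.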
# [9] = molecular target: Nuclear receptor subfamily 1 group I member 2 (Homo sapiens) (UniProt O75469); assay: CYP3A4 induction through human pregnane X receptor (PXR) by small molecules, qHTS assay (AID 1346984); also: nearly all actives have a fitted effect of over 40% in size
# Outline: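 Luminescence readout: luciferase signal after One-Glo (30 min, room temperature), following 3 h at 37C with 3uM final Luciferin-IPA P450 substrate. Cells were DPX-2 (HepG2, PXR/CYP3A4-luc co-transfected) dosed for 24 h.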
SMILES,Potency [1],Potency [2],Potency [3],Potency [4],Potency [5],Potency [6],Potency [7],Potency [8],Potency [9]
CCCCCCCCCCOC(=O)c1ccccc1C(=O)OCCCCCCCC,inactive,inactive,inactive,inactive,inactive,inactive,,,
OC1CCCc2ccccc21 (configuration not stated),inactive,inactive,inactive,inactive,inactive,inactive,inactive,,
O=C1OC2(c3ccc(O)cc3Oc3cc(O)ccc32)c2ccc(N=C=S)cc21,inactive,inactive,inactive,inactive,inactive,72.3 µM (active),72.3 µM (active),,
CC(C)(c1cc(Br)c(OCC(Br)CBr)c(Br)c1)c1cc(Br)c(OCC(Br)CBr)c(Br)c1 (configuration not stated),inactive,inactive,inactive,inactive,inactive,inactive,,,
CC1=CCC(=C(C)C)CC1,inactive,inactive,inactive,43.3 µM (active),inactive,79.6 µM (active),39.9 µM (active),,
C1CCC(SSC2CCCCC2)CC1,inactive,inactive,inactive,inactive,inactive,inactive,,,
COCCOc1cc2cc(C(=O)NC3CCN(C(C)C)CC3)n(CC(=O)Nc3ccc(Cl)cn3)c2cn1,inactive,inactive,inactive,inactive,inactive,,,,
COC(=O)Nc1nc2ccc(C(=O)c3ccccc3)cc2[nH]1,8.41 µM (active),inactive,inactive,4.22 µM (active),,inactive,inactive,5.01 µM (active),
CCCC(=O)OCCc1ccccc1,inactive,inactive,inactive,inactive,inactive,inactive,inactive,,
C=C(C)C(=O)OCCCCCCCCCC,54.9 µM (active),inactive,61.6 µM (active),30.9 µM (active),inactive,56.8 µM (active),,,
CCC(CC)C(C)CCOC(C)=O (configuration not stated),inactive,inactive,inactive,inactive,inactive,inactive,,,
CC(C)(C)c1csc(-c2cc3cc(OCc4ccccc4CC(=O)O)ccc3o2)n1,61.1 µM (active),inactive,68.6 µM (active),61.1 µM (active),inactive,inactive,56.4 µM (active),,
O=C(O)c1cc(N=Nc2ccc([N+](=O)[O-])cc2)ccc1O,47.7 µM (active),inactive,53.5 µM (active),0.301 µM (active),69.7 µM (active),39.2 µM (active),34.9 µM (active),,
O=C(O)Cc1ccccc1Nc1c(Cl)cccc1Cl,inactive,inactive,inactive,inactive,inactive,inactive,,,
C=Cc1ccccc1C=C,inactive,inactive,inactive,109 µM (active),79.4 µM (active),inactive,,,
C=CC(C)(CCC=C(C)C)OC=O (configuration not stated),inactive,inactive,inactive,inactive,inactive,20 µM (active),35.6 µM (active),,
CCCC1CCC(=O)CC1,inactive,inactive,inactive,inactive,inactive,inactive,inactive,,
CCC(COC(=O)CCS)(COC(=O)CCS)COC(=O)CCS,inactive,inactive,inactive,21.7 µM (active),inactive,5.64 µM (active),28.3 µM (active),,
Clc1sc(Cl)c(Cl)c1Cl,inactive,inactive,inactive,inactive,inactive,inactive,inactive,,
C=CCCC(=O)/C=C/C1C(C)=CCCC1(C)C (configuration not stated),inactive,inactive,inactive,27.3 µM (active),inactive,17.8 µM (active),,,
CC1(C)CC(O)CC(C)(C)N1,inactive,inactive,inactive,55.5 µM (active),inactive,inactive,inactive,,
CC/C=C\CCCCCO,inactive,inactive,inactive,inactive,inactive,inactive,inactive,,
C=C(CC)C(=O)c1ccc(OCC(=O)O)c(Cl)c1Cl,68.1 µM (active) and inactive,inactive,30.4 µM (active),inactive,25 µM (active) and inactive,inactive,8.88 µM (active) and 5.49 µM (active),,
CCC(=O)C(=O)CC,inactive,inactive,inactive,18 µM (active),inactive,41.6 µM (active),,,
OC[C@@H](O)[C@@H](O)CO,inactive,inactive,inactive,inactive,inactive,inactive,inactive,,
O=C1C(c2[nH]c3ccc(S(=O)(=O)O)cc3c2O)=Nc2ccc(S(=O)(=O)O)cc21,inactive,inactive,inactive,inactive,63.3 µM (active),79.6 µM (active),,,
COc1cc(/C=C/c2ccccc2)oc(=O)c1,inactive,inactive,inactive,7.96 µM (active),inactive,10.4 µM (active),32.8 µM (active),,

SMILES,Potency [1],Potency [2],Potency [3],Potency [4],Potency [5],Potency [6],Potency [7],Potency [8],Potency [9]
CN(C)c1ccc(C(=C2C=CC(=[N+](C)C)C=C2)c2ccc(N(C)C)cc2)cc1,1.71 µM (active) and 686 nM (active) and 2.37 µM (active),7.66 µM (active) and 6.11 µM (active) and 8.41 µM (active),17.1 µM (active) and 9.69 µM (active) and 8.41 µM (active),2.42 µM (active),,19.9 µM (active) and 22.4 µM (active) and 21.9 µM (active),,inactive,inactive
COc1cc(S(=O)(=O)O)c(C)cc1N=Nc1c(O)ccc2cc(S(=O)(=O)O)ccc12,15.4 µM (active),inactive,19.3 µM (active),inactive,35.6 µM (active),79.6 µM (active),39.9 µM (active),,
CC1(C)CCC[C@]2(C)[C@H]3CCO[C@]3(C)CC[C@@H]12,inactive,inactive,inactive,inactive,inactive,inactive,inactive,,
O=C1CCCCCCCCCCCCCCCO1,inactive,inactive,inactive,inactive,inactive,inactive,inactive,,
CC(CO)Oc1ccccc1 (configuration not stated),inactive,inactive,inactive,inactive,41.2 µM (active),36.7 µM (active),inactive,,
CC(C)CCCCCOC(=O)CCS,inactive,inactive,inactive,inactive,inactive,,,,
Nc1nc(-c2ccccc2)cs1,inactive,inactive,inactive,27.2 µM (active),12.6 µM (active),5.01 µM (active),11.2 µM (active),,
NC(=O)c1cccc([N+](=O)[O-])c1,inactive,inactive,inactive,inactive,inactive,inactive,inactive,,
Cc1nc2n(c(=O)c1CCN1CCC(c3noc4cc(F)ccc34)CC1)CCCC2,inactive,inactive,inactive,inactive,2.19 µM (active),inactive,inactive,,
OCC(F)(F)F,inactive,inactive,inactive,inactive,inactive,74.8 µM (active),inactive,,
CC(C)(C)C1CCC(=O)CC1,inactive,inactive,inactive,inactive,inactive,7.96 µM (active),inactive,,
CC(C)=CCC1=C(O)c2ccccc2C(=O)C1=O,30.5 µM (active),inactive,60.8 µM (active),19.2 µM (active),44.6 µM (active),28.1 µM (active),31.6 µM (active),,
CCCc1ccc(OCC(=O)N2CCN(C(=O)COc3ccc(CCC)cc3OC)CC2)c(OC)c1,inactive,inactive,inactive,4.22 µM (active),inactive,3.47 µM (active),3.47 µM (active),,
OC/C=C/CO,inactive,inactive,inactive,inactive,17.8 µM (active),inactive,inactive,,
CCn1c2ccccc2c2cc([N+](=O)[O-])ccc21,inactive,inactive,inactive,19.3 µM (active),inactive,7.96 µM (active),inactive,,
COC(=O)c1ccccc1C,inactive,inactive,inactive,inactive,inactive,inactive,inactive,,
O=C(O)CCN(C1(C(=O)NO)CCCC1)S(=O)(=O)c1ccc(Oc2ccc(F)cc2)cc1,inactive,inactive,inactive,inactive,inactive,inactive,inactive,,
Cc1ccc(O)c(N)c1,61.2 µM (active),inactive,inactive,48.6 µM (active),35.6 µM (active),35.6 µM (active),15.9 µM (active),,
S=c1nccc[nH]1,inactive,inactive,inactive,inactive,31.8 µM (active),31.8 µM (active),20 µM (active),,
COC(=O)c1ccccc1OC,inactive,inactive,inactive,inactive,inactive,inactive,inactive,,
C#Cc1ccc(-c2ccccc2F)cc1,inactive,inactive,inactive,inactive,inactive,7.76 µM (active),15.5 µM (active),,
Nc1ccc(NCCO)c([N+](=O)[O-])c1,43.3 µM (active),inactive,48.6 µM (active),inactive,35.6 µM (active),79.6 µM (active),35.6 µM (active),,
C=C(C)c1cccc(C(=C)C)c1,inactive,inactive,inactive,inactive,inactive,inactive,inactive,,
COC(C)=O,inactive,inactive,inactive,inactive,inactive,inactive,inactive,,
Cc1ccc(C(=O)O)cc1,inactive,inactive,inactive,inactive,inactive,inactive,inactive,,
CN(C)Cc1ccccc1O,inactive,inactive,inactive,inactive,inactive,inactive,inactive,,
